High-throughput results as filed in PubChem BioAssay.
Sampled rows, rich in hits. Any-hit rate of the full collection: about 3.6%.
TDP-43 yeast inh = qHTS of TDP-43 Inhibitors; TDP-43 expressing yeast growth rescue, BacTiter-Glo, 24 h; Potency, µM (top dose mostly 46.1 µM), usual class: activators; 410,000 tested, 1.8% active; AID 652104, 2013; further: nearly all actives have a fitted effect of over 50% in size
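Yeast cells expressing TDP-43 under galactose induction are exposed to compounds for 24 hr at 30 deg C. BacTiter-Glo luminescence measures growth, so protective compounds score as activators.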
ClpP mod = qHTS Assay for Activators of ClpP | ATP-dependent Clp protease proteolytic subunit (Bacillus subtilis (strain 168)), P80244 | purified B. subtilis ClpP, FRET peptide cleavage, 20 min | Potency, µM (titrated, usually from 57.5 µM) | 340,000 tested, 1.9% active; active means well fitted falling curve with a large enough effect; inconclusive means small, poorly fitted or top-dose-only effect; inactive means no such curve, though single readings can be large or run the other way; further: the source files actives as falling curves though it sought activators and does not explain the sign; nearly all actives have a fitted effect of over 65% in size
Target sequence (P80244 whole entry, looked up): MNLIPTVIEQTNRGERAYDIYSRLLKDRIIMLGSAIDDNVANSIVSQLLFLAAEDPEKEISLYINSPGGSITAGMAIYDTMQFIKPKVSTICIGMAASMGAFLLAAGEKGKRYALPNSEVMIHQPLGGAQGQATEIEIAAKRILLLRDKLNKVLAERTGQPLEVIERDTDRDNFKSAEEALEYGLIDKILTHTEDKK
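FRET quenching reversal measured ClpP activation: 10 microg/mL B. subtilis ClpP at pH 8 with the FRET-FV decapeptide, read at 430 nm after 320 nm excitation. The 20-min minus 0-min signal was scaled between DMSO/no-enzyme wells and ADEP (5.8 microM final).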
FUS suppressor = qHTS for Suppressors of FUS Proteinopathy: Primary screen using FUS-linked yeast assay; S. cerevisiae FUS-expressing, growth rescue, OD600, 24 h; Potency, µM (top dose mostly 76.6 µM), hits mostly activators; 390,000 tested, 0.24% active; AID 1347120, 2019; further: nearly all actives have a fitted effect of over 55% in size
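Yeast expressing FUS under galactose induction, OD 0.005 in 2% galactose medium; compounds in a dilution series, 24 h at 30C. Growth rescue by absorbance at 600 nm; CP55940 positive control, DMSO negative.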
Mm-Cpn inhibitor = Inhibitors of TCP-1 ring complex (TRiC) of Methanococcus maripaludis (MmCpn): qHTS. Potency, µM (top dose mostly 76.9 µM), actives largely listed as inhibitors. 330,000 tested, 0.031% active. purified Mm-Cpn ATPase, ADP Transcreener TR-FRET. AID 504842, 2011; further: nearly all actives have a fitted effect of over 80% in size
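25 nM Mm-CPN + cpd, 10 min 37°C; + 10 uM ATP, 30 min 37°C; buffer 30 mM Tris pH 7.4, 100 mM KCl, 5 mM MgCl2, 1 mM DTT; Transcreener ADP HTRF detection 30 min RT.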
Abeta yeast res = qHTS for compounds that reverse cellular toxicity of Amyloid beta (A-beta) peptide in yeast: Primary Screen | yeast expressing A-beta42, growth rescue, OD600, 48 h; response scale: 0% DMSO, 100% iron-clioquinol control | Potency, µM (series often up to 46.1 µM), most hits filed as activators | 410,000 tested, 0.063% active; further: nearly all actives have a fitted effect of over 55% in size
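Yeast growth medium received pinned compounds, then yeast cells expressing toxic A-beta were added; plates incubated at 30 C for 48 hr. Growth read as absorbance at 600 nm, normalized to DMSO and equimolar FeCl3 plus clioquinol controls.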
aSyn yeast inh = qHTS of alpha-syn Inhibitors; AID 652106, 2013; 370,000 tested, 0.14% active; Yeast expressing alpha-synuclein, growth rescue, BacTiter-Glo, 24 h; Potency, µM (highest dose often 46.1 µM), hits mostly activators; further: nearly all actives have a fitted effect of over 65% in size
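Rescue of yeast growth: cells expressing toxic alpha-synuclein, induced in galactose at OD600 0.02, incubated with compound 24 h at 30 C. ATP luminescence quantified growth; inhibitors of toxicity appear as activators.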
Hits are given with their value; – = inactive; ? = inconclusive; · = no result shown; [ ] = another dose, or the depositor's remark. Unless noted, the call rests on the fitted dose curve; in most records, active means well fitted curve in the direction sought with a large enough effect; inconclusive means small, poorly fitted or top-dose-only effect, or another doubt; inactive means no such curve, though single readings can be large; an effect the other way counts as inactive or inconclusive.

SMILES	TDP-43 yeast inh	ClpP mod	FUS suppressor	Mm-Cpn inhibitor	Abeta yeast res	aSyn yeast inh
COc1ccc(C2=NN3C(=O)c4c(ccc(OC)c4OC)C3C2)cc1 (stereo not given)	–	–	–	–	–	–
COC(=O)CNC(c1ccccc1)c1cc(Br)ccc1NC(=O)CCN1CCOCC1 (stereo not given)	?	–	?	–	–	–
O=C(Nc1ccc(N2CCN(c3ccc(F)cc3)CC2)c(C(=O)O)c1)c1ccccc1F	–[9.22 µM]	–	–	·	–	·
Cn1c(=O)n(-c2ccc(C(C)(C)C#N)cc2)c2c3cc(-c4cnc5ccccc5c4)ccc3ncc21	·	–	·	·	·	–
Cc1onc(-c2c(F)cccc2Cl)c1C(=O)Nc1nnc(-c2ccccc2)s1	–	32µM	–	?	–	–
COc1cc(NC(=O)Cn2c(=O)nc(-c3ccccc3F)c3cc(Cl)ccc32)cc(OC)c1	–	–	–	·	–	·
COc1ccc(OC)c(CCNC(=O)c2cc3cccc4c3n2CC(C)S4)c1 (stereo not given)	–	32µM	–	·	–	·
O=C1CCC[C@H]2C[C@H](NCc3cccnc3)CC[C@]23CCCN13	·	·	–	·	·	·
CC(C)N(Cc1nc(-c2ccc(Cl)cc2)no1)C(=O)c1ccco1	35µM	–	–	·	–	·
Nc1c(S(=O)(=O)c2cccc(Cl)c2)c2nc3ccccc3nc2n1CCN1CCOCC1	–	32µM	–	–	–	–
CC(=O)Oc1ccc(CN2C(=O)C(CCc3ccccc3)ON=C2c2cnccn2)cc1 (stereo not given)	14µM	–	–	·	–	–
O=C(CN1C(=O)c2cccc3cccc(c23)C1=O)N1CCN(Cc2ccc3c(c2)OCO3)CC1	–	25.1µM	–	–	–	–
O=C(Nc1cccc2ccccc12)c1ccccc1Cl	–	–	–	–	–	–
CC(C)(C)c1cc(C(=O)Nc2ccc(F)cc2)n(Cc2ccc(F)cc2)n1	20µM	–	–	–	?	–
O=C(CN1C(=O)c2cccc3cccc1c23)NCc1ccc2c(c1)OCO2	–	–	–	–	–	–
COc1ccc(CNC(=O)c2cc3cccc4c3n2CC(C)S4)c(OC)c1 (stereo not given)	–	14µM	?	·	–	·
COc1ccc(C(=O)O)cc1NCc1ccc(C)s1	3.16µM	·	–	–	–	–
CCOC(=O)N(C)c1ccc(C(O)(C(F)(F)F)C(F)(F)F)cc1	–	31.6µM	–	–	–	–
COc1ccc(CC(=O)NCc2cccc(CNC(=O)Cc3ccc(OC)c(OC)c3)c2)cc1OC	–	–	–	–	–	–
CCC(=O)Nc1ccc(C(=O)N/N=C/c2cccnc2)cc1	–	–	–	–	–	–
c1ccc2nc3c(cc2c1)CCCC3	·	–	·	·	·	–
O=C(/C=C/Nc1ccc([N+](=O)[O-])cc1Br)c1cccc2ccccc12	–	25µM	·	–	–	–
Cc1cccc2[nH]c3c(N4CCC5(CC4)OCCO5)ncnc3c12	–	?	–	–	–	–
N#CC(=C1C=CC(=NO)C(Cl)=C1)c1ccccc1	7.1µM	–	–	·	–	–
COc1ccc(C(=O)/C=C/C(=O)N(Cc2ccc(F)cc2)C(C(=O)NC2CCCCC2)c2ccncc2)c(O)c1 (stereo not given)	20µM	–	·	–	–	25µM
SMILES	TDP-43 yeast inh	ClpP mod	FUS suppressor	Mm-Cpn inhibitor	Abeta yeast res	aSyn yeast inh
COc1ccc(NCC(O)COc2ccc(C(C)(C)C)cc2)cc1 (stereo not given)	16µM	–	–	–	?	–
Cc1cccc(NS(=O)(=O)c2ccccc2)n1	–	20µM	–	–	–	–
COc1cc(C(=O)N2CCc3c([nH]c4ccccc34)C2c2ccc(F)cc2)cc(OC)c1OC (stereo not given)	–	–	–	·	–	·
Cc1cccc(OCCn2c(=O)sc3ccccc32)c1	?	–	–	–	–	–
O=C(COC(=O)/C=C/c1ccc(C(F)(F)F)cc1)NCc1ccco1	18µM	–	–	–	–	–
COc1ccc2c(c1)CC/C2=N\NC(=O)c1ccccc1	–	–	–	–	–	–
COc1ccc(-n2nc(C(=O)NCC(=O)N3CC(C)CC(C)C3)c3ccccc3c2=O)cc1 (stereo not given)	14.1µM	·	–	–	–	–
Cc1nc(-c2coc3cc(OCC(=O)O)ccc3c2=O)cs1	–	35µM	–	–	–	–
COc1ccc(C(CNC(=O)c2cccc(S(=O)(=O)N3CCOCC3)c2)N2CCOCC2)cc1 (stereo not given)	–	–	·	–	–	–
COC(=O)c1ccc(COC(=O)CCS(=O)(=O)c2ccc(C)cc2)cc1	–	·	–	–	–	–
Cc1cc(C)n(-c2nc(NCC3CCCO3)c3c4c(sc3n2)COC(C)(C)C4)n1 (stereo not given)	?	–	–	–	–	–
COC(=O)c1cccc(Cn2cc([N+](=O)[O-])cn2)c1	·	·	·	–	·	·
COc1cccc(CNS(=O)(=O)/C=C/c2ccc3c(c2)OCO3)c1	15.8µM	–	–	–	–	–
COc1ccc(Oc2nnnn2-c2ccccc2)cc1	11µM	–	–	–	–	–
CC(=O)c1ccc(NC(=O)c2ccc(-c3ccc(Cl)cc3)o2)cc1	11µM	–	–	·	–	·
COc1ccc(C)cc1NC(=O)c1cnc2ccc(C)cn2c1=O	–	–	–	·	–	·
Cc1ccc(S(=O)(=O)N2CCN(C(=O)CCN3C(=O)c4ccccc4C3=O)CC2)cc1C	16µM	–	–	–	–	–
Cc1ccc2cccc(O)c2n1	·	–	·	·	·	·
CCCn1cc2c(c1-c1cccc(C)c1)c(=O)n(C)c(=O)n2C	–	14.1µM	–	–	–	–
COc1ccc(/C=N/n2c(N)c(S(=O)(=O)c3cccs3)c3nc4ccccc4nc32)cc1OC	?	13µM	–	–	–	·
Cc1cccc2c(C(=O)N3CCN(c4ccccn4)CC3)cc(-c3cccc(Br)c3)nc12	18µM	–	?	–	–	–
O=C(Nc1nnc(-c2ccc3c(c2)CCCC3)o1)c1ccccc1Cl	10µM	–	–	–	–	?
O=C(CSc1ccc(F)cc1)N1CCC(c2nc3ccccc3s2)CC1	22µM	–	–	–	–	–
COc1ccc(NCc2cc3cc4c(cc3n(CC(=O)Nc3ccc(C)cc3)c2=O)OCO4)cc1	–	–	14µM	·	–	–
COCCNC(=O)CSc1ccccc1C(=O)NCC1CCCCC1	–[0.397 µM]	·	–	–	–	–
CCN(C(=O)CCNC(=O)Cn1cnc2ccccc2c1=O)c1cc(OC)ccc1OC	–	–	–	·	–	·
O=C(Nc1ccccc1F)c1ccc(Cn2nc(N3CCN(c4ccccc4)CC3)ccc2=O)o1	?	–	–	·	–	·
COc1ccc(/C=N/NC(=S)N[C@H]2CC3CCC2C3)cc1 (stereo not given in full)	–	·	–	–	?	–
O=S(=O)(Nc1ccc(N2CCOCC2)cc1)c1ccc(F)cc1	–	·	–	–	–	–
